Measurements reported in PubChem BioAssay (NCI).
The panel holds about 83,000 compounds, 20% with a hit somewhere; the sample as a whole holds those more often.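 Assay: single dose, 48 h. Readout: percent growth (0 = no net growth; negative = cell death). Active: <10.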 Unmarked numbers belong to inactive results. The source made the active and inactive calls.

System: MDA-MB-468 breast
Assay: NCI-60 one-dose screen, 48 h (100 = growth as untreated, 0 = no growth, -100 = all killed)
Conditions: 10 µM unless noted

Compound	growth
Cc1ccc(/C=C2\CN(Cc3cn(CCNc4ccnc5cc(Cl)ccc45)nn3)C/C(=C\c3ccc(C)cc3)C2=O)cc1	-31.1% (active)
O=NN(C(=O)NC1CCC(C(=O)O)CC1)C1CCC(C(=O)O)CC1 (stereo not given)	96.1%
COc1cccc(-c2nc3sccn3c2-c2ccnc(NCCCNS(=O)(=O)c3cccc(F)c3)c2)c1	8.57% (active)
COc1ccc(-n2ncc3c2ccc2cc(S(=O)(=O)c4ccccc4)c(=O)n(C)c23)cc1	94.5%
Cc1cc(SCc2ccc(Cl)cc2Cl)nc(SCc2ccc(Cl)cc2Cl)n1	104%
